Reference: PubChem BioAssay AID1159580 (chemical genetic matrix, 2015)
The campaign covered roughly 5,500 compounds. About 2,000 (36%) were called active. Inconclusive results (about 18%) are left out. No stated cut-off is given here; in the data, active means normalized growth mostly below about 0.91 (no sharp cut-off); inconclusive means no clear call, values can overlap the other calls; inactive means mostly above about 0.92. Some of the results follow.

Experiment: chemical genetic growth profiling, strain panel (AID 1159580);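 further: tested at 20 µM; growth read once vehicle control cultures reached saturation at 30 °C; 1 = growth at the plate median or of vehicle wells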
Conditions: growth OD

Measured: normalized growth

CCCC(=O)Nc1ccc(OCC(O)CNC(C)C)c(C(C)=O)c1 (configuration not stated)
inactive: S. cerevisiae deletion strains, locus YJR075W, strain HOC1, stronger effect = lower value 1.03 | S. cerevisiae deletion strains, locus YKL009W, strain mrt4, stronger effect = lower value 1.02 | S. cerevisiae deletion strains, locus YKL068W, stronger effect = lower value 1.02 | S. cerevisiae deletion strains, locus YKL085W, strain MDH1 (second series), stronger effect = lower value 1.01 | S. cerevisiae deletion strains, locus YKL085W, strain MDH1, stronger effect = lower value 1.01 | S. cerevisiae deletion strains, locus YKL160W, strain elf1, stronger effect = lower value 1.02 | S. cerevisiae deletion strains, locus YKL190W, strain CNB1, stronger effect = lower value 1.01 | S. cerevisiae deletion strains, locus YKR001C, strain vps1, stronger effect = lower value 1.04 | S. cerevisiae deletion strains, locus YKR026C, strain gcn3, stronger effect = lower value 1.01 | S. cerevisiae deletion strains, locus YKR091W, strain srl3, stronger effect = lower value 1 | S. cerevisiae deletion strains, locus YLL001W, strain dnm1, stronger effect = lower value 1.02 | S. cerevisiae deletion strains, locus YLL026W, stronger effect = lower value 1.01 | S. cerevisiae deletion strains, locus YLL041C, strain sdh2, stronger effect = lower value 1.01 | S. cerevisiae deletion strains, locus YLR027C, strain aat2, stronger effect = lower value 1.01 | S. cerevisiae deletion strains, locus YLR039C, strain RIC1, stronger effect = lower value 1.06 | S. cerevisiae deletion strains, locus YLR058C, strain SHM2, stronger effect = lower value 1.01 | S. cerevisiae deletion strains, locus YLR102C, strain apc9, stronger effect = lower value 1.01 | S. cerevisiae deletion strains, locus YLR113W, strain HOG1, stronger effect = lower value 0.999 | S. cerevisiae deletion strains, locus YLR221C, strain rsa3, stronger effect = lower value 1.01 | S. cerevisiae deletion strains, locus YLR258W, strain gsy2, stronger effect = lower value 1.02 | S. cerevisiae deletion strains, locus YLR262C, strain YPT6 (second series), stronger effect = lower value 1.02 | S. cerevisiae deletion strains, locus YLR262C, strain YPT6, stronger effect = lower value 1.02 | S. cerevisiae deletion strains, locus YLR268W, strain sec22, stronger effect = lower value 1.05 | S. cerevisiae deletion strains, locus YLR320W, strain mms22, stronger effect = lower value 1 | S. cerevisiae deletion strains, locus YLR330W, strain CHS5, stronger effect = lower value 1.01 | S. cerevisiae deletion strains, locus YLR342W, strain FKS1 (second series), stronger effect = lower value 1 | S. cerevisiae deletion strains, locus YLR342W, strain FKS1, stronger effect = lower value 1.01 | S. cerevisiae deletion strains, locus YLR357W, strain rsc2, stronger effect = lower value 0.97 | S. cerevisiae deletion strains, locus YLR370C, strain arc18, stronger effect = lower value 1.02 | S. cerevisiae deletion strains, locus YLR371W, strain rom2, stronger effect = lower value 1.02 | S. cerevisiae deletion strains, locus YLR384C, strain iki3, stronger effect = lower value 1.01 | S. cerevisiae deletion strains, locus YLR418C, strain cdc73, stronger effect = lower value 1.05 | S. cerevisiae deletion strains, locus YML016C, strain PPZ1, stronger effect = lower value 1.01 | S. cerevisiae deletion strains, locus YML032C, strain rad52, stronger effect = lower value 1.02 | S. cerevisiae deletion strains, locus YML120C, strain ndi1, stronger effect = lower value 0.999 | S. cerevisiae deletion strains, locus YML124C, strain tub3, stronger effect = lower value 1.02 | S. cerevisiae deletion strains, locus YMR058W, strain fet3, stronger effect = lower value 1 | S. cerevisiae deletion strains, locus YMR078C, strain ctf18, stronger effect = lower value 1.02 | S. cerevisiae deletion strains, locus YMR125W, strain sto1, stronger effect = lower value 1 | S. cerevisiae deletion strains, locus YMR129W, stronger effect = lower value 1.01 | S. cerevisiae deletion strains, locus YMR205C, strain PFK2, stronger effect = lower value 1 | S. cerevisiae deletion strains, locus YMR223W, strain ubp8, stronger effect = lower value 1 | S. cerevisiae deletion strains, locus YMR231W, strain pep5, stronger effect = lower value 1.02 | S. cerevisiae deletion strains, locus YMR263W, strain SAP30, stronger effect = lower value 1.02 | S. cerevisiae deletion strains, locus YMR307W, strain GAS1, stronger effect = lower value 1.03 | S. cerevisiae deletion strains, locus YNL067W, strain RPL9B, stronger effect = lower value 1.03 | S. cerevisiae deletion strains, locus YNL071W, strain lat1, stronger effect = lower value 1.02 | S. cerevisiae deletion strains, locus YNL128W, strain TEP1, stronger effect = lower value 1.01 | S. cerevisiae deletion strains, locus YNL153C, strain GIM3, stronger effect = lower value 1.02 | S. cerevisiae deletion strains, locus YNL183C, strain NPR1, stronger effect = lower value 0.97 | S. cerevisiae deletion strains, locus YNL209W, strain ssb2, stronger effect = lower value 1.04 | S. cerevisiae deletion strains, locus YNL233W, strain BNI4, stronger effect = lower value 1.01 | S. cerevisiae deletion strains, locus YNL248C, strain rpa49, stronger effect = lower value 1.03 | S. cerevisiae deletion strains, locus YNL250W, strain rad50, stronger effect = lower value 1.01 | S. cerevisiae deletion strains, locus YNL271C, strain bni1, stronger effect = lower value 1.02 | S. cerevisiae deletion strains, locus YNL298W, strain CLA4, stronger effect = lower value 1.02 | S. cerevisiae deletion strains, locus YNL307C, strain MCK1, stronger effect = lower value 1.02 | S. cerevisiae deletion strains, locus YNL322C, strain KRE1 (second series), stronger effect = lower value 1.03 | S. cerevisiae deletion strains, locus YNL322C, strain KRE1, stronger effect = lower value 1.01 | S. cerevisiae deletion strains, locus YNR049C, strain mso1, stronger effect = lower value 1.01 | S. cerevisiae deletion strains, locus YNR052C, strain pop2, stronger effect = lower value 1.02 | S. cerevisiae deletion strains, locus YOL006C, strain TOP1, stronger effect = lower value 1.07 | S. cerevisiae deletion strains, locus YOL012C, strain htz1 0.744 | S. cerevisiae deletion strains, locus YOL147C, strain pex11, stronger effect = lower value 1.02 | S. cerevisiae deletion strains, locus YOR001W, strain rrp6, stronger effect = lower value 1.01 | S. cerevisiae deletion strains, locus YOR061W, strain CKA2, stronger effect = lower value 1.01 | S. cerevisiae deletion strains, locus YOR069W, strain VPS5, stronger effect = lower value 1.01 | S. cerevisiae deletion strains, locus YOR070C, strain gyp1, stronger effect = lower value 1.02 | S. cerevisiae deletion strains, locus YOR080W, strain dia2, stronger effect = lower value 1.02 | S. cerevisiae deletion strains, locus YOR083W, strain WHI5, stronger effect = lower value 0.988 | S. cerevisiae deletion strains, locus YOR106W, strain vam3, stronger effect = lower value 1.03 | S. cerevisiae deletion strains, locus YOR136W, strain idh2, stronger effect = lower value 1.01 | S. cerevisiae deletion strains, locus YOR144C, strain elg1, stronger effect = lower value 1.02 | S. cerevisiae deletion strains, locus YOR184W, strain ser1, stronger effect = lower value 1.03 | S. cerevisiae deletion strains, locus YOR231W, strain MKK1, stronger effect = lower value 0.993 | S. cerevisiae deletion strains, locus YOR265W, strain rbl2, stronger effect = lower value 1.02 | S. cerevisiae deletion strains, locus YOR270C, strain vph1, stronger effect = lower value 1.07 | S. cerevisiae deletion strains, locus YOR290C, strain snf2, stronger effect = lower value 1.05 | S. cerevisiae deletion strains, locus YOR316C, strain cot1, stronger effect = lower value 1.02 | S. cerevisiae deletion strains, locus YPL051W, strain arl3, stronger effect = lower value 1 | S. cerevisiae deletion strains, locus YPL055C, strain LGE1, stronger effect = lower value 1.07 | S. cerevisiae deletion strains, locus YPL078C, strain atp4, stronger effect = lower value 1.03 | S. cerevisiae deletion strains, locus YPL106C, strain sse1, stronger effect = lower value 1.02 | S. cerevisiae deletion strains, locus YPL240C, strain hsp82, stronger effect = lower value 1.03 | S. cerevisiae deletion strains, locus YPL241C, strain CIN2, stronger effect = lower value 1.01 | S. cerevisiae deletion strains, locus YPL256C, strain CLN2, stronger effect = lower value 0.992 | S. cerevisiae deletion strains, locus YPR119W, strain clb2, stronger effect = lower value 1.01 | S. cerevisiae deletion strains, locus YPR141C, strain kar3, stronger effect = lower value 1.01 | S. cerevisiae deletion strains, locus YPR163C, strain tif3, stronger effect = lower value 1.02 | S. cerevisiae deletion strains, locus YPR167C, strain met16, stronger effect = lower value 1.01 | S. cerevisiae deletion strains, strain wtn01, stronger effect = lower value 1.03 | S. cerevisiae strains, strain wild type, stronger effect = lower value 1.02
